Screening data deposited in PubChem BioAssay by National Center for Advancing Translational Sciences (NCATS).
KB-V1 MDR tox = KB-V1 MDR subline cytotoxicity; KB-V1 MDR cells viability, CellTiter-Glo, 72 h; Potency, µM (doses to about 46.1 µM), actives largely listed as cytotoxic; 400,000 compounds, 3.4% hits; AID 1347076; note: % is set by controls: 0 for no effect and ±100 for the full control effect; nearly all actives have a fitted effect of over 60% in size
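Cytotoxicity via CellTiter-Glo luminescence after 72 h compound exposure at 37 degrees C. Cells: drug-selected KB-V1 line, DMEM phenol-red free plus 10% FBS. Compounds tested at multiple concentrations; normalized data fitted to concentration-effect curves.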
MCF10A rerep = DNA re-replication induction in MCF 10a cells; AID 624296; MCF 10A DNA re-replication, Hoechst nuclear intensity, 48 h; Potency, µM (highest dose often 46.1 µM), for the others: at the top dose activity, positive = re-replication, most hits filed as activators; 350,000 compounds, 2.9% hits; note: % of control where 0% means no effect; nearly all actives have a fitted effect of over 50% in size
SW480 rereplic = induces DNA re-replication in SW480 colon adenocarcinoma cells. Potency, µM (series often up to 46.1 µM), for inactives: at the highest dose re-replication activation, most hits filed as activators. SW480 DNA re-replication, Hoechst DNA content imaging, 48 h. 340,000 compounds, 1.8% hits; note: % of control where 0% means no effect; nearly all actives have a fitted effect of over 55% in size
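Quantitative HTS format with DMSO vehicle controls; 48 hr drug incubation at 37 C, then 40 min Hoechst staining and scanning imager measurement at 405 nm excitation.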
HT1080-NT tox = kills 2HG-producing HT-1080-NT fibrosarcoma cells; HT-1080-NT fibrosarcoma viability, CellTiter-Glo ATP luminescence, 48 h; Potency, µM (titrated, usually from 46.1 µM), inactives show top-dose activity, negative = less viability, most hits filed as cytotoxic; 360,000 compounds, 1.6% hits;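 note: NT is the 2HG producing partner of a matched IDH1 knockdown line; 0% = DMSO-treated cells and -100% = media-only wells without cells; nearly all actives have a fitted effect of over 55% in size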
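Fibrosarcoma NT cells, 750 per well in 5% FBS RPMI, were exposed to compound for 48 hours. Viability: CellTiter-Glo luminescence.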
HT1080 IDH1KD tx = toxicity to HT-1080 IDH1 knockdown cells (counter line). HT-1080 IDH1 knockdown viability, ATP luminescence, 48 h. Potency, µM (doses to about 46.1 µM), for the others: top-dose activity, negative = toxicity, actives largely listed as cytotoxic. 360,000 compounds, 2% hits. AID 686971;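 note: 0% = DMSO wells and -100% = cell-free medium wells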
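HT-1080-IDH1KD cells (IDH1 knocked down), 750/well in RPMI with 5% FBS, treated with compound 48 h at 37 degrees C. Viability by CellTiter-Glo luminescence, normalised to DMSO and no-cell wells; concentration-response curves classed.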
KB-3-1 cytotox = KB-3-1 parental cell cytotoxicity; KB-3-1 viability, CellTiter-Glo ATP luminescence, 72 h; Potency, µM (titrated, usually from 46.1 µM), hits mostly cytotoxic; 400,000 compounds, 1.4% hits; note: % is set by controls: 0 for no effect and ±100 for the full control effect; nearly all actives have a fitted effect of over 60% in size
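Here the drug-naive KB-3-1 line serves as comparator for MDR sub-line selectivity; cells received compound titrations, 72 h at 37 °C, then CellTiter-Glo readout.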
Starred values were filed as active, the others as inactive; i = inactive; ? = inconclusive; / = no result shown; ! = not active in a repeat; [ ] = remark or other dose. Compounds with a hit are over-represented: about 7.9% of the library has one in this group of screens. Calls come from the whole dose curve; as a rule, active = well fitted curve in the direction sought with a large enough effect; inconclusive = small, poorly fitted or top-dose-only effect, or another doubt; inactive = no such curve, though single readings can be large; an effect the other way counts as inactive or inconclusive. Potency is the fitted concentration of half-maximal effect.

SMILES | KB-V1 MDR tox | MCF10A rerep | SW480 rereplic | HT1080-NT tox | HT1080 IDH1KD tx | KB-3-1 cytotox
Cc1cc(Nc2ccccc2)n(-c2ccccc2)n1 | i | 0% | 3% | -15% | -3% | i
Cc1ccc(-n2nc3c(=O)n(CC(=O)NCCC(C)C)nc(C)c3c2C)cc1 | i | / | / | / | / | i
CCc1ccccc1NC(=O)c1nnn(CC(=O)Nc2c(C)cc(C)cc2C)c1N | i | / | / | / | / | i
COc1cc(C(=O)O/N=C2/C=C(C)C(=O)C=C2C)cc(OC)c1OC | i | 5% | -5% | 6% | 21% | i
COc1nc(-c2ccccc2)cc(-c2ccc(OC)c(OC)c2)n1 | 8.2µM* | ? | ? | -8% | ? | i
CCNC(=O)C1(C)CCCN(C(=O)c2nc3ccccc3s2)C1 (configuration not stated) | i | / | / | 21% | 0% | i
C=CCn1c(=NC(=O)c2ccc(S(=O)(=O)N3CCc4ccccc4C3)cc2)sc2cc(S(N)(=O)=O)ccc21 | ? | 9.2µM* | ? | 13µM* | 21µM* | i
Cc1c(O)ccc(/C=N/Nc2nc(-c3cccnc3)nc3ccccc23)c1O | ? | ? | ? | 18µM* | ? | i
CCCCNc1nc(=S)n(-c2ccccc2)c(C)c1C(C)=O | i | ? | ? | ? | 16µM* | ?
COc1ccc(NC(=O)c2cccc(N3CCCS3(=O)=O)c2)cc1OC | i | / | / | / | / | i
OCC1(CCOc2ccccc2)CCN(C2Cc3ccccc3C2)CC1 | i | 18µM* | 0% | -7% | -8% | i
Cc1ccccc1N=C1NC(=O)/C(=C/c2cccn2C)S1 | 7.3µM* | ? | ? | -29% | -27% | ?
CCOCCc1nn2c(=O)cc(COC(=O)c3ccc(NC(=O)c4ccc(F)cc4)cc3)nc2s1 | i | / | / | / | / | i
CC1(C(=O)NCC2CCOCC2)Cc2c(-c3cccc(C(F)(F)F)c3)ccnc2O1 (configuration not stated) | ? | / | / | ? | 3.7µM* | ?
Cc1nc2cccnc2n1C1CCN(C(=O)Nc2ccc(Cl)cc2)CC1 | i | / | / | / | / | i
O=C1C(Cl)=C(Nc2ccc3cn[nH]c3c2)C(=O)c2ccccc21 | ? | 0.58µM* | 2.3µM* | ? | 2.6µM* | ?
OC[C@@H]1CN(Cc2ccc(-c3ccccc3)cc2)C[C@H](n2cnc3c(N4CCOCC4)ncnc32)O1 | i | / | / | 18µM* | 21µM* | i
O=C(O)C1CCN(c2nc(-c3ccccc3)c3cc(Br)ccc3n2)CC1 | i | 23µM* | 1% | -18% | -1% | i
COc1ccc2c(c1)CCc1c(C(=O)N3CCOCC3)noc1-2 | 16µM* | 7% | -2% | -13% | -22% | i
CC(C)[C@H](NC(=O)c1ccccc1Cl)C(=O)OCc1cc([N+](=O)[O-])cc2c1OCOC2 | 21µM* | 13% | -2% | -4% | 0% | i
CN1CCN(CCCN2c3ccccc3Sc3ccc(Cl)cc32)CC1 | 16µM*! | 12µM* | 38% | 15µM*! | 21µM*! | ?
COc1ccc(-n2c(-c3cc(-c4ccccc4)sc3N)n[nH]c2=S)cc1 | i | -2% | 5% | 16µM* | ? | ?
C=CCn1c2ccccc2c(=O)c2cc(C#CC3(O)CCCCC3)ccc21 | i | ? | 9.2µM* | ? | -27% | ?
CC(=O)Nc1cc(-c2cccc(C(=O)NCCN(C)C)c2)cn2c(-c3ccc(C(C)=O)cc3)cnc12 | i | / | / | 18µM* | ? | ?
O=c1[nH]c(=S)ccn1C1OC(CO)C(O)C1O (configuration not stated) | ? | ? | -2% | ? | -22% | 9.2µM*
SMILES | KB-V1 MDR tox | MCF10A rerep | SW480 rereplic | HT1080-NT tox | HT1080 IDH1KD tx | KB-3-1 cytotox
Cc1ccc(Nc2c(-c3ccccn3)nc3ccc(C)cn23)cc1 | ? | 12% | 21µM* | ? | ? | ?
O=S(=O)(NCCc1nnc2ccc(SCc3c(F)cccc3Cl)nn12)c1ccccc1 | i | / | / | / | / | i
COc1ccccc1CN1C(=O)[C@@H]2Cc3c([nH]c4ccccc34)C(C)(C)N2C1=O | 21µM* | 27% | -3% | / | / | ?
Cc1cc(C)n(CCNC(=O)c2cc(COc3ccc4ncccc4c3)on2)n1 | i | -4% | -5% | 1% | -9% | ?
CN1CCc2c(sc3nc(SCC(N)=O)n(-c4ccc(Cl)cc4)c(=O)c23)C1 | i | 16µM* | ? | -1% | 0% | i
CCC(=O)N(CCC(c1ccco1)C(C)C)Cc1ccccc1 (configuration not stated) | i | 15% | -3%[9.22 µM] | -17% | -23% | i
Clc1ccc(-n2ncc3c(NCc4ccco4)ncnc32)cc1 | ? | ? | ? | -14% | ? | 5µM*
CN1CCN(C(=S)NC(=O)/C=C/c2cccs2)CC1 | i | -12% | -33% | -1% | -1% | i
CCOc1ccccc1-c1cc(-c2n[nH]c(=S)n2CC)c2ccccc2n1 | i | 31% | 21% | -6% | 1% | i
Cc1ccc(-c2cc(C(=O)N3CCOCC3)c3ccccc3n2)cc1 | i | 9% | -1% | -19% | -9% | i
CN(CC1CCCO1)S(=O)(=O)c1ccc(C(=O)Nc2nc(-c3ccccn3)cs2)cc1 (configuration not stated) | i | 13% | -5% | ? | ? | 4.1µM*
CCCCCCCN(c1ccccc1)C1C[C@H]2CCCC(=O)N3CC[C@@H](C1)[C@@H]23 (some centres not stated) | i | / | / | / | / | i
C=CCNc1nc(N2CCCC2)nc2ccccc12 | i | 1% | -3% | -30% | ? | ?
COC(=O)[C@@]12C[C@@H](CC(=O)NCCc3ccccc3OC)C(=O)N(Cc3ccco3)C1=CCC(C)(C)C2 | 15µM* | / | / | ? | ? | i
O=C(Nc1nc(-c2ccccn2)cs1)c1ccco1 | i | ? | 4.1µM* | ? | -23% | i
COC(=O)[C@]12CCCCC=C1N(Cc1ccccc1)C(=O)[C@H](CC(=O)N1CCN(C(=O)c3ccco3)CC1)C2 | ? | / | / | 9% | 14% | i
COc1cc(-c2cc3n(C)c(C)c(CCC(=O)O)c(=O)n3n2)cc(OC)c1OC | ? | / | / | / | / | i
Nc1cc(=O)nc(SCC(=O)Nc2cccc(Cl)c2)n1CCc1ccccc1 | i | / | / | / | / | i
O=C(NCc1ccccc1)C1C(c2ccc3c(c2)OCO3)=Nc2ccccc2N1C(=O)c1ccco1 (configuration not stated) | ? | / | / | 13µM* | 8.2µM* | 7.3µM*
C(=Cc1cnc2ccccc2n1)c1ccc2c(c1)OCO2 | 15µM* | / | / | -3% | -13% | i
CC1CCN(c2cc3c(cc2F)c(=O)c(S(=O)(=O)c2ccc(Cl)cc2)cn3C)CC1 | i | / | / | / | / | i
CCc1ccc(CNC(=O)c2ccc3c(c2)nc2n3CCCCC2)cc1 | i | / | / | / | / | i
